# Assay outcomes as filed in PubChem.
# Shown is part of a subset that was picked to be rich in hits.
# ST2 IL33 inh = blocks human ST2 binding to IL-33. Q01638. AlphaLISA ST2-Fc/biotin-IL-33 interaction, 1 h. inhibition, % for hits at 17 µM. 2.3% of 78,000 active. AID 1259354; in the data active = inhibition above about 30%
# Target sequence (Q01638 whole entry, looked up): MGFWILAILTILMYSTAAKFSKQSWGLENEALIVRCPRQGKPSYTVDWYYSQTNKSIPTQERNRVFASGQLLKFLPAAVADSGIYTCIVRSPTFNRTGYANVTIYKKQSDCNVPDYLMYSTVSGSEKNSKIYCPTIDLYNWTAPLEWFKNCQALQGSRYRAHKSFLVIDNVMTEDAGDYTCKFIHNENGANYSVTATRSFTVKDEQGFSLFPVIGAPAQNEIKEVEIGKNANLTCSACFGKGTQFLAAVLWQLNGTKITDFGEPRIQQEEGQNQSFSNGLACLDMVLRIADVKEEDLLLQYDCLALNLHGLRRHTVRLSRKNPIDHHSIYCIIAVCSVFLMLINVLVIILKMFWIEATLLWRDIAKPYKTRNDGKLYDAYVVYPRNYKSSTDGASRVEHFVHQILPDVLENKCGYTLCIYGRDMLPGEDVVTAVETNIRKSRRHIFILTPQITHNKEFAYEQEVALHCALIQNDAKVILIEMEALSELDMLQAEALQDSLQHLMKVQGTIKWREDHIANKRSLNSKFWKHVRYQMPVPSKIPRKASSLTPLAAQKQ
# * marks the source's active call; other numbers are inactive results; i = inactive; ! = not active in a repeat.
SMILES,ST2 IL33 inh
Cc1ccc(CNc2cccc(C(=O)N(C)CCn3ccnc3C)c2)s1,i
COCCNC(=S)N[C@H]1C[C@H]2C(=O)NC[C@@H](CCC(=O)N3CCN(c4ccccc4)CC3)N2C1,i
COc1ccccc1C(=O)Nc1ccc(-c2nc3cc(C)ccc3o2)cc1,i
Cc1ccc(S(=O)(=O)N2CCN(S(C)(=O)=O)C2c2ccccc2)cc1 (stereo not drawn),i
CC1=C(C(=O)OC(C)C)C(c2ccc(Cl)c(Cl)c2)CC(=O)N1 (stereo not drawn),i
O=C1C=C(Nc2cccc(C(F)(F)F)c2)C(=O)c2ccccc21,31%*
CC1CN(c2c3c(c(C#N)c4nc5ccccc5n24)CCC3)CC(C)O1 (stereo not drawn),i
Cc1nc(CN(C)Cc2cc(C(C)(C)C)ccc2O)no1,i
O=c1/c(=C/c2ccncc2)sc2n1CN(c1ccc3c(c1)OCO3)CN=2,i
Cc1c(Cl)c(C)c([N+](=O)[O-])c(O)c1C=Nc1ccc(F)cc1,i
COc1c(Cl)cc(Cl)cc1C(=O)Nc1ccccc1N1CCOCC1,i
COc1ccc(OC)c(/C=C2\C(=O)Nc3ccc(Br)cc32)c1,35%*
COc1ccc(-c2n[nH]c(C)c2Oc2ccccc2)c(O)c1,i
COc1ccc(C(=O)Nc2ccccc2C(=O)N2CCCCC2C)c(OC)c1OC (stereo not drawn),i
Cc1ccc(N2CN=C3SCC(=O)N3C2)cc1C,37%*
O=C(CNS(=O)(=O)c1ccc(Br)s1)N1CCN(Cc2ccccc2)CC1,i
Cc1ccc(N2NC(=O)/C(=C/c3ccc(Cl)cc3)C2=O)cc1Cl,i
COc1ccccc1N1CCN(c2ccc([N+](=O)[O-])c3cccnc23)CC1,31%*
COc1ccc(/C=C2\N=C(c3ccc(OC)c([N+](=O)[O-])c3)OC2=O)cc1OC,i
Cc1ccc(O)c(CCc2ccc(O)c(S(=O)(=O)O)c2)n1,i
CNC(=O)CN1C(=O)/C(=C/c2ccccc2F)Sc2ccccc21,i
O=C(NC1CCCC1)C1c2ccccc2C(=O)N1Cc1ccc2c(c1)OCO2 (stereo not drawn),i
O=[N+]([O-])c1cccc(N=Cc2nc(-c3ccc(Br)cc3)oc2O)c1,i
O=C(NC1CCCCC1)C(c1ccccc1)c1ccccc1,i
C=CCC(=O)N(C)CCSc1ccc(C)cc1,i
SMILES,ST2 IL33 inh
CC(O)CCc1ccc(O[C@@H]2O[C@H](CO)[C@@H](O)[C@H](O)[C@H]2O)cc1 (stereo partly drawn),i
COc1ccc(Cl)cc1NC(=O)c1cc(-c2ccco2)on1,i
Cc1nc2c(cnn2-c2ccc(F)cc2)c(=O)n1-c1ccc(F)c(Cl)c1,i
CCCCCN1C(=O)C(=O)c2cc(Br)ccc21,46%*
O=c1oc2ccc(Cl)cc2nc1C=C(O)c1ccco1,i
CCOc1ccc(C(=O)Nc2cccc(OCc3cc(=O)n4ccc(C)cc4n3)c2)cc1,i
CCN(C(=O)CCS(=O)(=O)c1cccc2nsnc12)c1ccc(F)cc1,i
COc1ccc2cc(-c3nc4ccccc4[nH]3)c(=Nc3ccc(C(N)=O)cc3)oc2c1,35%*
COc1ccc(C(=O)Nc2cccc(F)c2)cc1OC,i
COc1ccccc1C(CC(=O)O)c1ccco1 (stereo not drawn),i
COc1cc(Br)c(CNc2ccc(F)c(Cl)c2)cc1OC,i
COc1ccc(OC)c(CNc2ccc3c(c2)ncn3C)c1,36%*!
CC(C)(C)c1ccc(NC(=O)CSc2nnc3sc4ccccc4n23)cc1,i
Cc1c(Cl)c(C)c([N+](=O)[O-])c(O)c1C=Nc1cccc(C(=O)O)c1,i
CCCC1(C2CCN(C(=O)COc3ccccc3)CC2)NC(=O)N(CCc2ccccn2)C1=O (stereo not drawn),i
Cn1c(=O)c2c(nc(Sc3c4ccccc4nc4ccccc34)n2C)n(C)c1=O,i
O=C(O)c1ccc2c(c1)C1C=CCC1C(C(=O)O)N2 (stereo not drawn),82%*
C=CCNC(=O)N[C@H]1[C@H](O)[C@@H](NCCOC)[C@@H]2OC[C@H]1O2,i
O=C(Nc1c[nH]c(=O)[nH]c1=O)c1ccc(Oc2ccc(C(=O)Nc3c[nH]c(=O)[nH]c3=O)cc2)cc1,36%*
C=CCC(CC=C)(NS(=O)(=O)c1ccc(NC(C)=O)cc1)c1ccccc1,i
CCc1nc(C)ccc1OCC(=O)N1C[C@@H]2[C@@H]3CC[C@@H](C3)[C@@H]2C1,i
COc1cc(/C=C2/SC(=Nc3ccccc3)NC2=O)ccc1OCC#N,32%*
COc1ccccc1C1C(C#N)=C(C(=C=[N-])C#N)NC(O)(C2CC2)C1[n+]1ccc(C)cc1 (stereo not drawn),i
COc1ccc(CC(=O)N(C)CC2CCCN(CCc3ccc(Cl)cc3)C2)cc1 (stereo not drawn),i
O=C(c1ccccc1Cl)N1CCN(c2ccccc2)CC1,i
SMILES,ST2 IL33 inh
COC(=O)C1=C(NC(=O)c2ccc(C(C)(C)C)cc2)CCS1,53%*
O=C(CN1CCN(Cc2cccc(Cl)c2)C1=O)N1CCc2ccccc2C1,i
COC(=O)[C@@H]1C[C@@H](NC(=O)CCn2cncn2)CN1C,i
CCN(CC)C(=O)Cn1cnc2sc(C(=O)Nc3ccccc3C(F)(F)F)c(C)c2c1=O,i
c1ccc(-c2nc3cnccn3c2NC2CCCC2)cc1,i
COc1ccc(-c2noc([C@@H]3C[C@H](NC(=O)NC(C)C)CN3C)n2)cc1,42%*
CCOC(=O)c1nn(CCC(C)C)c2c1CN(C(=O)Cc1sc(C)nc1C)CC2,i
CCCc1cc(NCCOC)n2c(nc3ccccc32)c1C#N,i
